Data taken from PubChem BioAssay (NCATS).
“And” between values parts separate entries of the source, which are not always exact repeats. Equal values may be shown once. Inconclusive results are not listed. Entries that show only a call come without a potency. A structure can be active in one record and inactive in another. The source made the active and inactive calls. Calls follow the shape of the dose curve; as a rule, active = well fitted curve in the direction sought with a large enough effect; inconclusive = small, poorly fitted or top-dose-only effect, or another doubt; inactive = no such curve, though single readings can be large; an effect the other way counts as inactive or inconclusive.

Columns and labels:
[1] = target: Guanine nucleotide-binding protein G(i) subunit alpha-1 (Homo sapiens) (UniProt P63096); experiment: qHTS Assay for Inhibitors of RGS12 GoLoco Motif Activity (Green Fluorophore) (AID 879); also: potency is read from the fitted curve at half-maximal effect
Summary of the method: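 Fluorescence polarization assay: 50 nM Gαi1 with 10 nM FITC-labeled RGS12 GoLoco peptide in 10 mM Tris pH 7.5, 150 mM NaCl, 0.1 mM GDP, 0.05% NP40, 10 min at room temperature with compound.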

[2] = Cellular Toxicity (caspase-3) Hek293 (AID 664); settings: HEK293 caspase-3 activation; caspase-3 activation: at 92.2 µM (top of the series), DMSO = 0%, 100 µM tamoxifen = 100%;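 also: cells exposed to compound for 16 h at 37 °C before readout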; also: potency is read from the fitted curve at half-maximal effect
Summary of the method: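 Cells plated, 5 hr at 37 °C; compounds added; 16 hr at 37 °C; Caspase-Glo 3/7 reagent, 20 min RT; luminescence read. Activation expressed relative to DMSO and 100 uM tamoxifen, AC50 by Hill model.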

[3] = Cellular Toxicity (caspase-3) N2a (AID 665);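 also: compound exposure lasted 16 h at 37 °C before readout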
Summary of the method: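 N2a cells, 1500/well, 5 h settle at 37 °C; cpd 16 h, 37 °C; Caspase-Glo 3/7, 1 h RT; luminescence. Norm: DMSO = 0, 10 uM staurosporine = 100%. AC50, Hill fit.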

[4] = Cellular Toxicity (caspase-3) NIH 3T3 (AID 666)
Summary of the method: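 Luminescence from aminoluciferin released by caspase-3/7 cleavage of a peptide substrate served as read-out. Mouse fibroblast NIH 3T3 cells were exposed to compounds over a concentration range for 16 hours, and AC50 values came from standard Hill modelling.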

[5] = Cellular Toxicity (caspase-3) Renal Proximal Tubule (AID 667);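 also: cells exposed to compound for 16 hours at 37 °C before detection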
Summary of the method: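 Caspase-Glo 3/7 read-out, rat primary kidney proximal tubule cells. Compound exposure 16 h, 37 °C; detection after 1 h at RT. Activity scaled to DMSO and 10 uM staurosporine.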

[6] = Cellular Toxicity (caspase-3) H-4-II-E (AID 663);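 also: cells exposed to compound for 16 hr before readout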
Summary of the method: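 Rat hepatoma H-4-II-E cells (1500/well) plated 5 hr, then exposed to compound titrations for 16 hr at 37 °C. Caspase-Glo 3/7 luminescence read after 20 min at RT; data normalized to DMSO and 100 uM tamoxifen, AC50 from Hill fits.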

[7] = target: Cytochrome P450 2C9 (Homo sapiens) (UniProt P11712); experiment: qHTS Assay for Inhibitors and Substrates of Cytochrome P450 2C9 (AID 883); also: nearly all actives have a fitted effect of over 60% in size; also: potency is read from the fitted curve at half-maximal effect
Summary of the method: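 10nM CYP2C9 + 100uM Luciferin-H (=KM), 25mM KPO4; cpd 10 min 37C; NADPH regen, 60 min 37C; stop/detect with P450 Glo-Buffer 20 min; luminescence. Norm. to 57uM sulphaphenazole as full inhibition.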

[8] = target: Cytochrome P450 3A4 (Homo sapiens) (UniProt P08684); experiment: qHTS Assay for Inhibitors and Substrates of Cytochrome P450 3A4 (AID 884); also: nearly all actives have a fitted effect of over 50% in size
Summary of the method: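 20 nM human CYP3A4 with 25 uM Luciferin-PPXE (at KM) in 200 mM KPO4, preincubated 10 min with compound; NADPH regeneration started a 60 min RT reaction. Luciferin detected by luminescence, normalized to 57 uM ketoconazole as full inhibition.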

[9] = target: Cytochrome P450 2D6 (Homo sapiens) (UniProt P10635); experiment: qHTS Assay for Inhibitors and Substrates of Cytochrome P450 2D6 (AID 891); also: nearly all actives have a fitted effect of over 60% in size; also: potency is read from the fitted curve at half-maximal effect
Summary of the method: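 Human CYP2D6 (5 nM) with 30 uM Luciferin-ME EGE (at Km) in 100 mM KPO4, compound preincubated 10 min, then NADPH regeneration system for 60 min at room temperature. Luciferin read by luminescence; normalized to 1.43 uM quinidine.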

[10] = target: Cytochrome P450 3A4 (Homo sapiens) (UniProt P08684); experiment: qHTS Assay for Activators of Cytochrome P450 3A4 (AID 885); also: nearly all actives have a fitted effect of over 65% in size; also: potency is read from the fitted curve at half-maximal effect
Summary of the method: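 20nM CYP3A4 + 25uM Luciferin-PPXE (=KM), 200mM KPO4; cpd 10 min RT; NADPH regen, 60 min RT; stop w/ detection buffer, 20 min; luminescence. Normalized to 57 uM ketoconazole.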

Cytochrome P450 3A4 (Homo sapiens), sequence (P08684 whole entry, looked up): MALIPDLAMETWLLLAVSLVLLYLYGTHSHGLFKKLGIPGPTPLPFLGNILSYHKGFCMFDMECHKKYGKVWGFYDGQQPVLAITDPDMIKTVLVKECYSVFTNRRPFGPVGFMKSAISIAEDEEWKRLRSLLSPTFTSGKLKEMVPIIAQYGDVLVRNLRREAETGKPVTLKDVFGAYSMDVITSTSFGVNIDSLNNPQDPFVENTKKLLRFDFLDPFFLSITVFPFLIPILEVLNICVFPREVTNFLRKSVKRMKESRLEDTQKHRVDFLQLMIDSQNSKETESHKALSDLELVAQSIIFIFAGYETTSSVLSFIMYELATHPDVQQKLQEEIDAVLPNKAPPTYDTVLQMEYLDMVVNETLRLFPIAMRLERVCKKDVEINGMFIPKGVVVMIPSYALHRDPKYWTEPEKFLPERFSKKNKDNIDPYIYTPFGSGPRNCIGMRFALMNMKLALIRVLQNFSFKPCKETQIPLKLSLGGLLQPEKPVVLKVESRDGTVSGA
Cytochrome P450 2D6 (Homo sapiens), sequence (P10635 whole entry, looked up): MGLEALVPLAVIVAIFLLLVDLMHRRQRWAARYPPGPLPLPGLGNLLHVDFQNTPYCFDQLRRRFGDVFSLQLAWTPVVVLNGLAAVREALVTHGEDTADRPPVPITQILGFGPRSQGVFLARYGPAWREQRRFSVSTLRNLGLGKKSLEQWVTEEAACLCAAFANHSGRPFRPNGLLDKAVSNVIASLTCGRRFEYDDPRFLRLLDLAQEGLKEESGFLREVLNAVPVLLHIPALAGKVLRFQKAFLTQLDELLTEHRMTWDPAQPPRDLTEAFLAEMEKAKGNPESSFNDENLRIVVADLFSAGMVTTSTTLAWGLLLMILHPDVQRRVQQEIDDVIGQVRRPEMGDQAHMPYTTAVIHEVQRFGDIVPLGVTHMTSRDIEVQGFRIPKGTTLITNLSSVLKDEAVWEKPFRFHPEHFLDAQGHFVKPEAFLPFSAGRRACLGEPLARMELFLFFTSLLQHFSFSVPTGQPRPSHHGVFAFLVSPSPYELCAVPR
Guanine nucleotide-binding protein G(i) subunit alpha-1 (Homo sapiens), sequence (P63096 whole entry, looked up): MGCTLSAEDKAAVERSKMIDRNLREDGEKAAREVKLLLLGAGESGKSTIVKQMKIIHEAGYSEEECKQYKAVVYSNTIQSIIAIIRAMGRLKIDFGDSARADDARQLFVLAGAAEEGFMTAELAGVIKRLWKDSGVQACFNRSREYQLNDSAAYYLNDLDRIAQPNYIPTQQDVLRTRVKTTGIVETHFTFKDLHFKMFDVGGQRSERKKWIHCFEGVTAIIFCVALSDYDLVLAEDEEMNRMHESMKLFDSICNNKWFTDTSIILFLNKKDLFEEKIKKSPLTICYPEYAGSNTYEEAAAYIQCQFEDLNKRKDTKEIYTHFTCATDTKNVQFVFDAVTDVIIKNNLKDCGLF
Cytochrome P450 2C9 (Homo sapiens), sequence (P11712 whole entry, looked up): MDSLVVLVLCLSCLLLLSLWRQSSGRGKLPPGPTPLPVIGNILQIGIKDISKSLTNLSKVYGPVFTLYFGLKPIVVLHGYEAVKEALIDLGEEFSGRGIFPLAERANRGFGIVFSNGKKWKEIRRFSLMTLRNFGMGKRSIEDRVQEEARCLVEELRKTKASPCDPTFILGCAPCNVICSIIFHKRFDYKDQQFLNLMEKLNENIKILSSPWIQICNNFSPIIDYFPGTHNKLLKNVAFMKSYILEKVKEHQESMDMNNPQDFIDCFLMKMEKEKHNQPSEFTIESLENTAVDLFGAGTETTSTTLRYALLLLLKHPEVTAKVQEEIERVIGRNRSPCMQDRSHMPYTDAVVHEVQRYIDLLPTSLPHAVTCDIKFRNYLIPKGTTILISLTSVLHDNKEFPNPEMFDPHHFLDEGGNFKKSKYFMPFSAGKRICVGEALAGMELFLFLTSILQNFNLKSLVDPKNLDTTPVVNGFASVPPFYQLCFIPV

Cc1cnc(C(=O)NCCc2ccc(S(=O)(=O)NC(=O)NC3CCCCC3)cc2)cn1
Potency [1]: inactive

Cc1ccc(-c2cc(C(F)(F)F)nn2-c2ccc(S(N)(=O)=O)cc2)cc1
Potency [2]: inactive | outcome [3]: inactive | outcome [4]: inactive | outcome [5]: inactive

Cc1ccc(C(=O)Nc2ccc(S(=O)(=O)O)c3cc(S(=O)(=O)O)cc(S(=O)(=O)O)c23)cc1NC(=O)c1cccc(NC(=O)Nc2cccc(C(=O)Nc3cc(C(=O)Nc4ccc(S(=O)(=O)O)c5cc(S(=O)(=O)O)cc(S(=O)(=O)O)c45)ccc3C)c2)c1
Potency [1]: inactive

NCCc1cnc[nH]1
Potency [1]: inactive

O=C1c2c(O)ccc(O)c2C(=O)c2c(NCCNCCO)ccc(NCCNCCO)c21
Potency [1]: inactive

CCOC(=O)Nc1ccc(NCc2ccc(F)cc2)nc1N
Potency [1]: inactive

Cn1c(=O)c2c(ncn2C)n(C)c1=O
outcome [6]: inactive | Potency [2]: inactive | outcome [3]: inactive | outcome [4]: inactive | outcome [5]: inactive | Potency [1]: inactive | Potency [7]: inactive | outcome [8]: inactive | Potency [9]: inactive

CC(COc1ccccc1)N(CCCl)Cc1ccccc1 (stereo not given)
outcome [6]: inactive | Potency [2]: 31.6 µM (active) | outcome [4]: inactive | Potency [10]: inactive

CC(C)NCC(O)c1ccc(O)c(O)c1 (stereo not given)
outcome [6]: inactive | Potency [2]: inactive | outcome [3]: inactive | outcome [4]: inactive | outcome [5]: inactive

Clc1ccc(C(c2ccccc2Cl)C(Cl)Cl)cc1 (stereo not given)
caspase-3 activation [2]: 133% (active) | outcome [4]: inactive | outcome [5]: inactive | Potency [1]: inactive

NC(=O)NO
Potency [1]: inactive

CC[N+](CC)(CC)CCOc1cccc(OCC[N+](CC)(CC)CC)c1OCC[N+](CC)(CC)CC
Potency [1]: inactive

CN1CCC(=C2c3ccccc3CC(=O)c3sccc32)CC1
Potency [1]: inactive | outcome [8]: inactive | Potency [9]: 7.94 µM (active) and 3.16 µM (active) and 5.01 µM (active)

COc1nc(C)nc(Cl)c1NC1=NCCN1
Potency [1]: inactive | outcome [8]: inactive

OCCN(CCO)c1nc(N2CCCCC2)c2nc(N(CCO)CCO)nc(N3CCCCC3)c2n1
Potency [1]: 10 µM (active) | Potency [9]: 12.6 µM (active) and 10 µM (active) | outcome [9]: inactive

Cc1cc(C(C)(C)C)cc(C)c1CC1=NCCN1
Potency [1]: inactive | Potency [10]: inactive | Potency [9]: 3.98 µM (active)

CC[C@@]1(O)C(=O)OCc2c1cc1n(c2=O)Cc2cc3c(CN(C)C)c(O)ccc3nc2-1
outcome [8]: inactive

CN1CCC(=C2c3ccccc3C=Cc3ccccc32)CC1
Potency [1]: inactive | Potency [9]: 2.51 µM (active) and 3.98 µM (active)

CS(=O)(=O)Nc1ccc([N+](=O)[O-])cc1Oc1ccccc1
Potency [1]: inactive | Potency [7]: 10 µM (active) and 3.16 µM (active) | Potency [10]: inactive | Potency [9]: inactive

CN(C)C(=O)C(CCN1CCC(O)(c2ccc(Cl)cc2)CC1)(c1ccccc1)c1ccccc1
Potency [1]: inactive

CN(C)CCC=C1c2ccccc2C=Cc2ccccc21
Potency [1]: inactive | outcome [8]: inactive | Potency [9]: 6.31 µM (active)

COc1cc2nc(N(C)CCCNC(=O)C3CCCO3)nc(N)c2cc1OC (stereo not given)
outcome [8]: inactive

COc1cc2nc(N3CCN(C(=O)c4ccco4)CC3)nc(N)c2cc1OC
Potency [7]: inactive | outcome [8]: inactive | Potency [10]: 12.6 µM (active) | Potency [9]: inactive

CN1CCN(CCCN2c3ccccc3Sc3ccc(Cl)cc32)CC1
Potency [1]: inactive | Potency [9]: 398 nM (active) and 794 nM (active)

Cc1cc(C(C)(C)C)c(O)c(C)c1CC1=NCCN1
Potency [1]: inactive | Potency [10]: inactive | Potency [9]: 3.98 µM (active) and 39.8 nM (active)

Fc1ccc([C@@H]2CCNC[C@H]2COc2ccc3c(c2)OCO3)cc1
Potency [1]: inactive | Potency [10]: inactive

Clc1ccccc1C(c1ccccc1)(c1ccccc1)n1ccnc1
Potency [1]: inactive | Potency [7]: 1 µM (active) and 316 nM (active) | Potency [10]: inactive | Potency [9]: 10 µM (active)

Clc1ccc2c(c1)C(N1CCNCC1)=Nc1ccccc1O2
Potency [1]: inactive | Potency [7]: inactive | Potency [10]: inactive

Nc1nnc(-c2cccc(Cl)c2Cl)c(N)n1
Potency [1]: inactive | Potency [9]: inactive and 6.31 µM (active)

COc1ccc(C2CNC(=O)C2)cc1OC1CCCC1 (stereo not given)
Potency [1]: inactive | Potency [10]: inactive

CN1CCN2c3ccccc3Cc3ccccc3C2C1 (stereo not given)
Potency [10]: inactive

CCC1(C)CC(=O)NC1=O (stereo not given)
outcome [8]: inactive

O=C1N(c2ccccc2)c2ccccc2C1(Cc1ccncc1)Cc1ccncc1
Potency [1]: inactive | Potency [7]: 3.98 µM (active) and 7.94 µM (active) | Potency [9]: inactive

CCOC(=O)c1ncn2c1CN(C)C(=O)c1cc(F)ccc1-2
Potency [7]: inactive | outcome [8]: inactive | Potency [9]: inactive

O=C(C1CCCCC1)N1CC(=O)N2CCc3ccccc3C2C1 (stereo not given)
Potency [1]: inactive | Potency [10]: inactive

CN1C(C(=O)Nc2ccccn2)=C(O)c2ccccc2S1(=O)=O
Potency [1]: inactive | Potency [7]: 3.98 µM (active) | Potency [10]: inactive | Potency [9]: inactive

O=c1c(O)c(-c2ccc(O)c(O)c2)oc2cc(O)cc(O)c12
Potency [1]: inactive | Potency [10]: inactive | Potency [9]: inactive

C[C@](N)(Cc1ccc(O)c(O)c1)C(=O)O
Potency [1]: inactive | Potency [10]: inactive

Cc1ccccc1N1C(=O)c2cc(S(N)(=O)=O)c(Cl)cc2NC1C (stereo not given)
Potency [1]: inactive | Potency [10]: inactive

CC12CC3CC(C)(C1)CC(N)(C3)C2
outcome [8]: inactive

CN(Cc1cnc2nc(N)nc(N)c2n1)c1ccc(C(=O)N[C@@H](CCC(=O)O)C(=O)O)cc1
Potency [1]: inactive | outcome [8]: inactive

O=C(CCCN1CCC(O)(c2ccc(Cl)cc2)CC1)c1ccc(F)cc1
Potency [1]: inactive

CC(=O)OCC(CCn1cnc2cnc(N)nc21)COC(C)=O
outcome [8]: inactive

COC(=O)Nc1nc2ccc(C(=O)c3cccs3)cc2[nH]1
Potency [1]: inactive | Potency [7]: inactive | outcome [8]: inactive | Potency [9]: inactive

CC(C)Cc1ccc(C(C)C(=O)O)cc1 (stereo not given)
Potency [1]: inactive | outcome [8]: inactive

CCN1CCCC1CNC(=O)c1cc(S(=O)(=O)CC)c(N)cc1OC (stereo not given)
outcome [8]: inactive

CN(C)c1nc(N(C)C)nc(N(C)C)n1
Potency [1]: inactive

NC(=O)OCC(COC(N)=O)c1ccccc1
Potency [1]: inactive | Potency [7]: inactive | Potency [9]: inactive and 794 nM (active)

CN(C)CCCN1c2ccccc2CCc2ccc(Cl)cc21
Potency [1]: inactive | Potency [7]: inactive | Potency [10]: inactive

O=C(Nc1ccc([N+](=O)[O-])cc1Cl)c1cc(Cl)ccc1O
Potency [1]: inactive | Potency [7]: 0.631 µM (active) | Potency [10]: inactive

Cn1ccc2cc3c(cc21)CCN3C(=O)Nc1cccnc1
Potency [1]: inactive | Potency [10]: inactive

NCCCCCC(=O)O
Potency [1]: inactive | outcome [8]: inactive
